Results on 36 molecules are retold here after PubChem BioAssay AID504452 (The Scripps Research Institute Molecular Screening Center, 2011).

Activity calls are given as the source filed them. Rule as the data show it: active = activation above about 85%; inactive = the rest.

In the test the target is Peroxisome proliferator-activated receptor gamma (Homo sapiens) (UniProt P37231). Nature of the test: partial agonism at human PPARgamma receptor – cell-based, luciferase reporter, luminescence, primary screen (AID 504452).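 Also: Cos-1 cells carrying PPARgamma and a response element luciferase reporter.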 The conditions noted are these: cell-based PPARg luciferase reporter, at 5 µM, stronger effect = higher value; activation (% of full agonist control): measured here: relative to full agonist control. In general terms: In a reporter assay the amount or activity of a reporter protein is the signal.
Sequence of Peroxisome proliferator-activated receptor gamma (Homo sapiens) (P37231 whole entry, looked up): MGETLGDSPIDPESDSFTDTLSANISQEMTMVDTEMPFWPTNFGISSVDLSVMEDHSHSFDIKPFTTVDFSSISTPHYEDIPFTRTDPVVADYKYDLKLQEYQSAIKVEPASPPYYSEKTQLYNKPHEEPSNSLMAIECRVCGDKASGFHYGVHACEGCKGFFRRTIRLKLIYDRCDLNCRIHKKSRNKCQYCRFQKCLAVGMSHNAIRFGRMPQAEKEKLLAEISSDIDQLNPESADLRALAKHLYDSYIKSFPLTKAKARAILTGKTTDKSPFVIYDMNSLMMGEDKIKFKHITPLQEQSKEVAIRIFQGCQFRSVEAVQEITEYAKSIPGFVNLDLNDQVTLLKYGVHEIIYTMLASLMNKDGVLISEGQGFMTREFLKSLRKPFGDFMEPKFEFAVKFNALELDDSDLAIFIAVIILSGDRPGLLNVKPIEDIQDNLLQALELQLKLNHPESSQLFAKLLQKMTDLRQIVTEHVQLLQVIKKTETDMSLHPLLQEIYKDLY

Turning to `O=c1c2cn(Cc3ccc(F)cc3)c3ccc(F)cc3c-2nn1Cc1ccc(F)cc1`, the activation (% of full agonist control) amounted to 48.9% and the activation (% of partial agonist control) was 108% (active).
Regarding `Nc1ccccc1SC1CC(=O)N(c2ccc3c(c2)OCO3)C1=O` (configuration not stated), the activation (% of full agonist control) came out at 34.5% and the activation (% of partial agonist control) was 76.4% (inactive).
In the same order, the values of `Cc1cc(N2C(=O)C(O)=C(C(=O)c3ccc(C)o3)C2c2cccc(Oc3ccccc3)c2)no1` (configuration not stated) are 34.1% and 75.5% (inactive).
In the same order, the values of `O=C(CCCCCNC(=O)N1CCn2c1nc1ccccc12)N[C@@H](Cc1ccccc1)C(=O)O` are 32.6% and 72.2% (inactive).
For `Cn1cc(CNCc2cn[nH]c2-c2ccc(F)cc2)c(-c2ccc3c(c2)OCCO3)n1` the same measures were 29.7% and 65.8% (inactive).
As to `O=C(c1ccccc1)c1ccc(NCCCn2ccnc2)c([N+](=O)[O-])c1`, the activation (% of full agonist control) turned out to be 26.9% and the activation (% of partial agonist control) was 59.6% (inactive).
On to `CSCc1c(C(=O)Nc2ccc(N3CCOCC3)cc2)oc2ccccc12`, for which the activation (% of full agonist control) amounted to 33.5% and the activation (% of partial agonist control) is 74.2% (inactive).
For `O=C(CSc1nc(=O)n(CCCN2CCOCC2)c2c1CCC2)Nc1cccc(F)c1` the same measures were 40.3% and 89.3% (active).
Consider `COc1ccc(/C(O)=C2/C(=O)C(=O)N(Cc3ccco3)C2c2cccs2)cc1` (configuration not stated), for which the activation (% of full agonist control) is 32.1% and the activation (% of partial agonist control) was 71.1% (inactive).
For `CC(=O)N1N=C(c2ccccc2)CC1c1cn(Cc2ccccc2)c2ccccc12` (configuration not stated) the same measures were 44.7% and 99% (active).
In the same order, the values of `CC(=O)c1cccc(NC(=O)CSc2nc(=O)n(CCN3CCOCC3)c3c2CCCC3)c1` are 36.2% and 80.2% (inactive).
As to `Cc1nn(CC(=O)N2CCC(N3CCCCC3)CC2)c(=O)c2c1sc1ccccc12`, the activation (% of full agonist control) is 27.9% and the activation (% of partial agonist control) was 61.8% (inactive).
In the same order, the values of `COC(=O)c1sc(N2C(=O)C(O)=C(C(=O)c3ccc(C)o3)C2c2ccc(F)cc2)nc1C` (configuration not stated) are 29.9% and 66.2% (inactive).
In the same order, the values of `CC(C(=O)N1CCN(c2ccccc2)CC1)N1C(=O)C2CC=CCC2C1=O` (configuration not stated) are 32.1% and 71.1% (inactive).
As for `O=c1c2cn(Cc3ccc(F)cc3)c3ccccc3c-2nn1Cc1ccc(F)cc1`, the activation (% of full agonist control) was determined as 40.3% and the activation (% of partial agonist control) was 89.3% (active).
In the same order, the values of `COc1ccccc1NC(=O)C(=O)c1cn(CC(=O)N2CCOCC2)c2ccccc12` are 42.3% and 93.5% (active).
In the same order, the values of `CCOc1cc(C2C(C(=O)OC)=CN(Cc3ccc(Cl)cc3)C=C2C(=O)OC)ccc1O` are 37.6% and 83.2% (inactive).
For `O=C(c1cccc(N2C(=O)C3C4C=CC(C4)C3C2=O)c1)N1CCN(c2ccccc2Cl)CC1` (configuration not stated) the same measures were 41.1% and 91% (active).
As for `CC(Oc1ccc2c(c1)oc(=O)c1ccccc12)C(=O)NC(Cc1c[nH]c2ccc(O)cc12)C(=O)O` (configuration not stated), the activation (% of full agonist control) was 49.2% and the activation (% of partial agonist control) is 109% (active).
As for `CCn1cc(C(=O)N2CCN(c3ccc(OC)cc3)CC2)c2cc(OC)c(OC)cc2c1=O`, the activation (% of full agonist control) came out at 27.6% and the activation (% of partial agonist control) is 61% (inactive).
In the same order, the values of `N=c1c(C(=O)NCCc2ccccc2)cc2c(=O)n3ccccc3nc2n1CC1CCCO1` (configuration not stated) are 34.6% and 76.7% (inactive).
In the same order, the values of `Cc1ccc(C)c(/C(O)=C2/C(=O)C(=O)N(CCN3CCOCC3)C2c2ccc(C)o2)c1` (configuration not stated) are 9.22% and 20.4% (inactive).
Regarding `Cc1cccn2c(CN3CCNC(=O)CC3)c(C(=O)N(C)CCc3ccccc3)nc12`, the activation (% of full agonist control) was found to be 36.3% and the activation (% of partial agonist control) is 80.3% (inactive).
In the same order, the values of `O=C(NCCCn1ccnc1)C(=O)NCC(c1ccco1)N1CCN(c2ccccc2)CC1` (configuration not stated) are 28.4% and 62.9% (inactive).
For the molecule `O=C(Cn1c(=O)c(=O)n(Cc2ccccc2)c2ccc(Cl)cc21)Nc1cc(F)ccc1F`, the activation (% of full agonist control) stood at 28.4% and the activation (% of partial agonist control) is 62.9% (inactive).
For `COc1ccc(S(=O)(=O)N2CCCCC2)cc1NC(=O)C1CSC2(C)CCC(=O)N12` (configuration not stated), the activation (% of full agonist control) was 40.2% and the activation (% of partial agonist control) is 89% (active).
On to `CC(=O)Nc1cccc(-n2c(=O)n(Cc3ccccc3)c(=O)c3[nH]cnc32)c1`, for which the activation (% of full agonist control) worked out at 36.6% and the activation (% of partial agonist control) is 81.1% (inactive).
For `O=C1CC(N2CCN(Cc3ccc4c(c3)OCO4)CC2)C(=O)N1Cc1ccc(N2CCCC2=O)cc1` (configuration not stated) the same measures were 41.4% and 91.6% (active).
In the same order, the values of `O=C(NC(Cc1ccccc1)C(=O)O)/C(=C/c1ccc([N+](=O)[O-])cc1)NC(=O)c1ccco1` (configuration not stated) are 35.3% and 78.1% (inactive).
Consider `COc1ccc2nc(N3C(=O)C(O)=C(C(=O)c4ccco4)C3c3ccc(C)o3)sc2c1` (configuration not stated), for which the activation (% of full agonist control) stood at 41.1% and the activation (% of partial agonist control) was 91.1% (active).
For `O=[N+]([O-])c1cc(S(=O)(=O)Nc2cccc(C(F)(F)F)c2)ccc1-n1nnc2ccccc21` the same measures were 34.2% and 75.8% (inactive).
For `CCOc1cc(N2CCOCC2)c(OCC)cc1NC(=O)c1ccc2ccccc2n1` the same measures were 46.5% and 103% (active).
As for `Cc1c(CNCCC2=CCCCC2)c(C(=O)O)c(C)n1Cc1ccccc1`, the activation (% of full agonist control) came to 10% and the activation (% of partial agonist control) was 22.2% (inactive).
In the same order, the values of `CCc1ccc(N2CC(C(=O)OCC(=O)Nc3ccc(C(C)=O)cc3)CC2=O)cc1` (configuration not stated) are 31% and 68.6% (inactive).
For `COc1cccc(CN2CCN(Cc3ccc4c(NC(C)=O)cccc4n3)CC2CCO)c1` (configuration not stated) the same measures were 36.5% and 80.7% (inactive).
For `O=C(Cn1nc(Cc2ccncc2)c2ccccc2c1=O)N1CCN(C(=O)c2ccco2)CC1` the same measures were 36.2% and 80.2% (inactive).
